# High-throughput results: PubChem, several laboratories
# Rows were chosen to be rich in hits. Some 1.2% of all compounds tested hit in one or more screens of this group.
# Mtb bLac sens – beta-lactam sensitization of Mtb H37Rv, H37Rv. M. tuberculosis H37Rv growth with meropenem, percent inhibition. inhibition, % at 25 µM. 330,000 compounds, 0.27% hits. AID 434955, 2010; call rule not given here;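 further: growth measured after seven days incubation then overnight dye step; 0% = bacteria only wells and 100% = bacteria with antibiotic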
# RecA intein inh – Mtb RecA intein splicing inhibitors, primary screen, biochemical, fluorescence, HTS; cell-free RecA intein splicing; inhibition, % (test concentration not listed); 290,000 compounds, 0.75% hits; Protein RecA (Mycobacterium tuberculosis (strain ATCC 25618 / H37Rv)), P9WHJ3; in the data active means inhibition above about 30%;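 further: 0% = vehicle wells and 100% = reference inhibitor control wells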
# Target sequence (P9WHJ3 whole entry, looked up): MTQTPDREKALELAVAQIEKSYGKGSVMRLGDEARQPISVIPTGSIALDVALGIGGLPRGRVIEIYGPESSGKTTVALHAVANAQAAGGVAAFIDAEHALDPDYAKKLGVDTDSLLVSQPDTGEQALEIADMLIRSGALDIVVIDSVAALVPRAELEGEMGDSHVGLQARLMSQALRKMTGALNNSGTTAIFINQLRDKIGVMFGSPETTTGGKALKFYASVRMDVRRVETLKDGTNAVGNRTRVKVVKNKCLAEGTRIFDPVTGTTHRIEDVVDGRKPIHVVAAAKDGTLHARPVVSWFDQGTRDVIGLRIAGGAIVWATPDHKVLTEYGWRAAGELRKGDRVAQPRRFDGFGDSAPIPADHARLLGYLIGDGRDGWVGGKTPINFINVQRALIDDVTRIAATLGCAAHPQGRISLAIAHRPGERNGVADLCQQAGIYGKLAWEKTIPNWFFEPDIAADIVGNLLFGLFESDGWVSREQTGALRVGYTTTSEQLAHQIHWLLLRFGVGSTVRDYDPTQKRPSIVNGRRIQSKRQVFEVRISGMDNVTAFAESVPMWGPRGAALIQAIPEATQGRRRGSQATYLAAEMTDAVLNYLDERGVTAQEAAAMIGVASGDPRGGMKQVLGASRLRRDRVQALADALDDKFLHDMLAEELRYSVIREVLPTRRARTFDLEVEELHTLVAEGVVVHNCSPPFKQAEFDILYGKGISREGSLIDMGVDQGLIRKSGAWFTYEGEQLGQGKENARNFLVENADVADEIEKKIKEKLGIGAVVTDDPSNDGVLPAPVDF
# UGM FP inh – M. tuberculosis UGM enzyme inhibitors, primary screen, biochemical, fluorescence polarization, single point; purified UGM, fluorescence polarization probe displacement; 320,000 compounds, 0.06% hits; inhibition, % at 10 µM; AID 504406, 2011; UDP-galactopyranose mutase (Mycobacterium tuberculosis (strain ATCC 25618 / H37Rv)), …; in the data active means inhibition above about 10%, passing the limit was not always enough
# Rv3671c inh – Rv3671c serine protease inhibitors, primary screen, biochemical, fluorescence polarization, M. tuberculosis H37Rv; inhibition, % at 5.96 µM; P9WHR9; 320,000 compounds, 0.048% hits; in the data active means inhibition above about 38%;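 further: extracellular domain of Rv3671c used as enzyme; 0% = enzyme with DMSO and 100% = no enzyme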
# CCHF vOTU inh-1 – CCHFV vOTU protease inhibitors, primary screen, biochemical, Pep-AMC substrate, fluorescence | 370,000 compounds, 0.55% hits | Crimean-Congo hemorrhagic fever virus L polyprotein viral ovarian tumor (vOTU) protease … | inhibition, % at 11.5 µM; further: 0% = vehicle wells with enzyme and 100% = no enzyme wells
# GFP chromo cs – counter-screen: blocks GFP chromophore formation, dose response, counter-screen, biochemical, fluorescence, homogeneous | shares compounds with RecA intein inh | cell-free GFP chromophore formation | EC50, µM | 2,100 compounds, 83% hits | AID 434968, 2010; call rule not given here
# CCHF vOTU inh-2 – CCHFV vOTU protease inhibitors, confirmation, biochemical, Pep-AMC substrate, fluorescence; shares compounds with CCHF vOTU inh-1; Recombinant CCHFV vOTU; inhibition, % at 11.5 µM; 1,900 compounds, 17% hits
# An asterisk follows results filed as active; · = no result shown. Unless noted, no stated cut-off is given here; in the data, active means inhibition above about 30%; inactive means the rest.
SMILES,Mtb bLac sens,RecA intein inh,UGM FP inh,Rv3671c inh,CCHF vOTU inh-1,GFP chromo cs,CCHF vOTU inh-2
COC(=O)[C@]12C[C@H](CC(=O)N3CCC(c4ccccc4)CC3)C(=O)N(Cc3cccc4ccccc34)C1=C[C@H](C(C)C)O[C@@H]2C1CC1,·,·,·,·,15.5,·,·
O=c1oc(-c2cccnc2)nc2ccccc12,-4.1,0.6,1.8,2.2,3.8,·,·
COC(=O)[C@]12C[C@H](CC(=O)NCc3cccc(C(F)(F)F)c3)C(=O)N(Cc3ccco3)C1=C[C@H](COCc1ccccc1)O[C@@H]2C,·,·,·,·,15.0,·,·
C[C@H](O)[C@@H]1CN2CCc3c([nH]c4cccc(-c5ccccc5)c34)[C@@H]2C[C@@H]1N(C)C(=O)Nc1ccccc1,·,·,·,·,-6.6,·,·
CCO/C=C1/C(=O)N(C)C(=O)c2cc(OC)ccc21,-7.4,85.0*,-0.8,-30.8,78.3*,>38,77.3*
CC(C)CC(=O)/C(=C/c1ccc(N(C)C)cc1)n1cncn1,0.8,-0.9,-1.0,5.7,9.4,·,·
O=C(O)c1ccc(S(=O)(=O)/N=C2\C=C(Nc3ccccc3F)C(=O)c3ccccc32)cc1,96.3,94.4*,0.4,-208.7,121.7*,0.166*,103.0*
CC(C)C[C@@H]1NC(=O)[C@H]2C[C@@]3(C)c4ccccc4N[C@H]3N2C1=O,·,·,·,·,-4.9,·,·
CC(=O)N(Cc1ccc(F)cc1)C1=C(NCCc2ccccc2)C(=O)c2ccccc2C1=O,99.9,77.5*,0.6,-49.9,86.8*,11.2*,62.7*
Cc1ccc(C)c(S(=O)(=O)/N=C2\C=C(NS(=O)(=O)c3ccccc3)C(=O)c3ccccc32)c1,1.1,74.6*,1.4,-46.5,29.5*,5.38*,25.2
CC1=NN(c2ccc(Cl)cc2)C(=O)C1,1.3,95.9*,0.4,-186.2,41.4*,3.45*,-10.9
COc1cc(/C=C(\C#N)c2nc3ccccc3o2)ccc1O,-7.8,34.0*,-29.1,0.8,32.6*,16.9*,6.9
CCc1ccc(S(=O)(=O)/N=C2\C=C(NS(=O)(=O)c3ccccc3)C(=O)c3ccccc32)cc1,·,33.8*,·,·,54.2*,4.02*,10.9
Cc1ccc(-n2c(SCC(=O)NN=Cc3ccc(-c4ccccc4)cc3)nnc2-c2ccccc2)cc1,·,·,·,·,0.8,·,·
O=C(COC(=O)c1cccc(Cl)c1)NCc1ccccc1,-0.7,·,1.5,-3.9,7.9,·,·
COc1ccc(CN2CN3Cc4ccc(C)cc4C3CS2(=O)=O)cc1 (stereo unspecified),·,·,·,·,-2.1,·,·
CCOC(=O)C1CCN(C(=O)c2c(C)oc3c2C(=O)c2ccccc2C3=O)CC1,7.4,68.9*,0.4,-30.4,61.2*,4.71*,46.2*
CCCCCCCCN1CCS(=O)(=O)N(Cc2ccc(OC)cc2)C(C(=O)OC)C1 (stereo unspecified),·,·,·,·,18.8,·,·
COc1ccc(S(=O)(=O)/N=C2\C=C(Nc3ccc(O)cc3)C(=O)c3ccccc32)cc1,14.7,92.9*,-2.2,-161.4,110.5*,0.338*,105.4*
O=S(=O)(c1cc2ccccc2s1)n1c(CN2CCOCC2)nc2ccccc21,·,·,·,·,-0.1,·,·
COc1ccc(-c2cc(C(=O)NN=C/C(C)=C/c3ccccc3)[nH]n2)cc1,·,·,·,·,23.6,·,·
CNc1cc(Cl)c2nonc2c1[N+](=O)[O-],·,85.8*,·,·,19.7,7.7*,·
CC(C)CN1C(=O)C[C@@]2(C(=O)N(C)c3ccc(NC(=O)c4cc(F)ccc4F)cc32)C1c1ccccc1 (stereo partly specified),·,·,·,·,9.3,·,·
COc1ccc(-c2nnc(SCC(=O)NN=C(C)c3cccc4ccccc34)n2-c2ccc(C)cc2)cc1,·,·,·,·,6.4,·,·
Cc1noc2ncnc(Sc3ccc(Br)cc3)c12,100.0,36.5*,0.0,-9.6,-2.4,31.5*,·
SMILES,Mtb bLac sens,RecA intein inh,UGM FP inh,Rv3671c inh,CCHF vOTU inh-1,GFP chromo cs,CCHF vOTU inh-2
O=C(Nc1nc(-c2ccccc2)cs1)c1ccccc1NS(=O)(=O)c1ccc(F)cc1,0.7,35.1*,-0.5,-49.2,37.7*,28.3*,-2.3
Cc1ccccc1NC1=C/C(=N\S(=O)(=O)c2cccs2)c2ccccc2C1=O,93.9,37.4*,3.5,-195.4,101.4*,1.01*,97.8*
CCCCCCCCCCCCCCCCn1cc[n+](C)c1,95.4,47.6*,0.5,13.2,39.1*,12.1*,50.5*
CC1=NN(c2ccc(N)cc2)C(=O)C1,0.4,74.3*,0.8,-8.6,56.9*,2.92*,-8.9
COC(=O)[C@@]1(C(C)C)N=C(c2cc(OC)c(OC)c(OC)c2)[C@]2(O1)C(=O)N(Cc1cn(Cc3ccccc3)nn1)c1ccc(F)cc12,·,·,·,·,5.3,·,·
Cc1oc2c(c1C(=O)N1CCC(C)CC1)C(=O)c1ccccc1C2=O,3.4,78.7*,0.1,-25.6,31.7*,8.49*,15.6
O=C(CSc1nc2ccccc2c(=O)n1-c1ccc(Cl)cc1)NNC(=S)Nc1ccccc1,·,·,·,·,7.9,·,·
COc1cc(CNC2CCCC2)c(Br)cc1OC1CCCC1,1.6,-0.2,2.2,2.9,4.3,·,·
COC(=O)C1CN(C2CCCC2)CCS(=O)(=O)N1Cc1cn(Cc2ccccc2)nn1 (stereo unspecified),·,·,·,·,0.2,·,·
Cc1nnc(Sc2cc(NCCCO)c([N+](=O)[O-])c3nonc23)s1,·,91.4*,·,·,30.9*,5.09*,8.6
Cc1ccc(-c2cc(-c3nnc(SCC(=O)Nc4ccccc4-c4ccccc4)n3N)[nH]n2)cc1,·,·,·,·,7.4,·,·
O=C1C=C(NCc2ccccc2)c2ccccc2C1=O,·,92.2*,·,·,63.6*,0.859*,89.0*
C=CCN(CC#Cc1ccc(C(F)(F)F)cc1)Cc1ccc(OC)cc1OC,·,·,·,·,12.5,·,·
COc1ccc(Cc2nccc3cc(OC)c(OC)cc23)cc1OC,5.2,92.9*,3.4,-25.5,91.8*,7.3*,39.8*
O=S1(=O)c2c(cccc2N2CCC[C@H]2CO)OCCCN1C1CC1,·,·,·,·,-4.9,·,·
CC1=NN(Cc2ccccc2)C(=O)C1,-0.1,89.1*,-1.3,-202.9,35.7*,7.59*,-19.2
CN1C(=O)c2cc(NC(=O)Cc3ccccc3)ccc2OC[C@H]2O[C@H](CC(=O)O)CC[C@H]21,·,·,·,·,-3.1,·,·
Cc1ccc(NC(=O)c2ccccc2)cc1,-6.6,2.3,0.4,-5.9,-5.7,·,·
COc1ccc(-c2noc(C3CCCN(C(=O)NC4CCC(C)CC4)C3)n2)cc1 (stereo unspecified),·,·,·,·,5.2,·,·
O=C(NCCN1CCC(n2c(=O)[nH]c3cc(Cl)ccc32)CC1)c1ccc(F)cc1,·,·,·,·,-1.5,·,·
